Experimental data published in PubChem BioAssay (NCATS).
Records with an inconclusive call do not appear. Where a call stands in place of a potency, no number is given. The source made the active and inactive calls. Unless noted, the call rests on the fitted dose curve.

How the values were obtained:
[1] = target: Androgen receptor (Homo sapiens) (UniProt P10275); assay: qHTS assay for small molecule agonists of androgen receptor signaling (AID 588515; active means well fitted curve in the direction sought with a large enough effect in the signal ratio, with a control signal flat; the % refers to the signal ratio); conditions: AR-UAS-bla HEK293, beta-lactamase ratio, agonist 16 h; activation: stronger effect = higher value
Summary of the method: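 Stimulation of an AR-responsive β-lactamase reporter in GripTite HEK293 cells was measured after 16 h compound exposure at 37 °C, via CCF4 fluorescence after 2 h RT. EC50 from Hill fits, normalized to R1881 at 30 nM.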

[2] = target: Androgen receptor (Homo sapiens) (UniProt P10275); assay: qHTS assay for small molecule antagonists of androgen receptor signaling (AID 588516; active means well fitted curve in the direction sought with a large enough effect in the signal ratio, with a control signal flat, not every such curve was filed as active; the % refers to the signal ratio)
Summary of the method: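 Antagonist mode: inhibition of R1881-stimulated (10 nM final) bla reporter in GeneBLAzer AR HEK 293 cells, 16 h at 37C, compounds titrated. IC50 and efficacy from Hill-equation fits of 405/460–530 nm FRET ratios.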

[3] = target: Bile acid receptor (Homo sapiens) (UniProt Q96RI1); assay: qHTS assay for small molecule antagonists of farnesoid X receptor signaling (AID 588526)
Summary of the method: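 Concentration-response titrations were fitted to the Hill equation for half-maximal inhibition and maximal response, with data normalised to 50 uM chenodeoxycholic acid and DMSO control wells. Cells: FXR-UAS-bla HEK293T, dialyzed FBS.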

[4] = qHTS assay for small molecule antagonists of peroxisome proliferator-activated receptor delta signaling (AID 588535; active means well fitted inhibition curve with a large enough effect in the signal ratio, with a control signal flat, not every such curve was filed as active; the % refers to the signal ratio;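 on max response: cells co-treated with a PPAR-delta agonist as stimulator during compound exposure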); conditions: HEK293T PPARd-UAS-bla, beta-lactamase FRET ratio, 18 h; 460 nm channel
Summary of the method: (§1)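 Compounds tested in titration on PPAR-delta-UAS-bla HEK293T cells grown in charcoal/dextran-stripped serum (2%); beta-lactamase activity read via CCF4 emission at 460 and 530 nm.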

[5] = target: Peroxisome proliferator-activated receptor delta (Homo sapiens) (UniProt Q03181); assay: as above
Summary of the method: as §1

[6] = target: Peroxisome proliferator-activated receptor gamma (Homo sapiens) (UniProt P37231); assay: qHTS assay for small molecule antagonists of peroxisome proliferator-activated receptor gamma signaling (AID 588537; active means well fitted inhibition curve with a large enough effect in the signal ratio, with a control signal flat, not every such curve was filed as active; the % refers to the signal ratio; further: potency means the concentration at half of the fitted maximal effect)
Summary of the method: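 HEK293 cells, PPAR-gamma-UAS-bla, 3000/well. Pre-incubation 6-6.5 h, 37 C. Compound titration with rosiglitazone 50 nM final, 16 h. CCF4 dye, 2 h RT, dual-emission fluorescence.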

[7] = target: Thyroid hormone receptor beta (Homo sapiens) (UniProt P10828); assay: qHTS assay for small molecule antagonists of thyroid hormone receptor beta signaling (AID 588547; active means well fitted inhibition curve with a large enough effect in the signal ratio, with a control signal flat, not every such curve was filed as active; the % refers to the signal ratio;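 further: cells stimulated with 0.4 nM T3 agonist during compound exposure; series mostly up to about 77 µM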); conditions: TR-UAS-bla HEK293, beta-lactamase ratio, antagonist mode, 18 h
Summary of the method: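 TR-UAS-bla GripTite HEK293 cells in 2% charcoal/dextran FBS medium were preincubated 4 h at 37 C, given compound (0.59 nM to 92 uM) plus 0.4 nM T3 (final) for 18 h, then CCF4 for 2 h at RT; Hill fit gave IC50.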

[8] = qHTS assay for small molecule agonists of the antioxidant response element (ARE) signaling pathway (AID 651741; active means well fitted activation curve with a large enough effect in the signal ratio; the % refers to the signal ratio; further: potency means the concentration at half of the fitted maximal effect)
Summary of the method: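 Beta-lactamase reporter expression driven by the antioxidant response element in HepG2 cells was detected by fluorescence with LiveBLAzer B/G FRET substrate (2 h, room temperature) following 16 h compound treatment at 37 C.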

[9] = qHTS assay for small molecule activators of the p53 signaling pathway (AID 651743; active means well fitted activation curve with a large enough effect in the signal ratio, not every such curve was filed as active; the % refers to the signal ratio; further: series mostly up to about 92 µM); conditions: HCT-116 p53RE-bla, beta-lactamase FRET ratio, 16 h; activation: stronger effect = higher value
Summary of the method: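 Here HCT-116 cells with an integrated p53-responsive beta-lactamase gene were incubated with compounds (16 hours, 37 C) after a 5-hour plating period; beta-lactamase activity was detected as fluorescence intensity via B/G FRET substrate.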

Bile acid receptor (Homo sapiens), sequence (Q96RI1 whole entry, looked up): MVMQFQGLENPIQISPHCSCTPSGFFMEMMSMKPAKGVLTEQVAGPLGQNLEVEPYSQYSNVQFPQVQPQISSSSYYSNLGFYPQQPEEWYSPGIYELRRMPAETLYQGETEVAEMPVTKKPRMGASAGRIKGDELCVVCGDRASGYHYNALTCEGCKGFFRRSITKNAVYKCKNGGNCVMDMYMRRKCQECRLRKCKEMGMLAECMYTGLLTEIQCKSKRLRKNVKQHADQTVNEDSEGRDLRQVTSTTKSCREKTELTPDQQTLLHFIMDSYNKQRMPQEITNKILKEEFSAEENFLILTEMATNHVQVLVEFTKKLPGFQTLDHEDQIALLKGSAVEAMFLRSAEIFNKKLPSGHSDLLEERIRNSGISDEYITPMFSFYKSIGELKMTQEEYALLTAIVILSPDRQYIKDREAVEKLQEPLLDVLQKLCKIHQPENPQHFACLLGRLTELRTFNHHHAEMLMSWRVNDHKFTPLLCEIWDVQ
Peroxisome proliferator-activated receptor gamma (Homo sapiens), sequence (P37231 whole entry, looked up): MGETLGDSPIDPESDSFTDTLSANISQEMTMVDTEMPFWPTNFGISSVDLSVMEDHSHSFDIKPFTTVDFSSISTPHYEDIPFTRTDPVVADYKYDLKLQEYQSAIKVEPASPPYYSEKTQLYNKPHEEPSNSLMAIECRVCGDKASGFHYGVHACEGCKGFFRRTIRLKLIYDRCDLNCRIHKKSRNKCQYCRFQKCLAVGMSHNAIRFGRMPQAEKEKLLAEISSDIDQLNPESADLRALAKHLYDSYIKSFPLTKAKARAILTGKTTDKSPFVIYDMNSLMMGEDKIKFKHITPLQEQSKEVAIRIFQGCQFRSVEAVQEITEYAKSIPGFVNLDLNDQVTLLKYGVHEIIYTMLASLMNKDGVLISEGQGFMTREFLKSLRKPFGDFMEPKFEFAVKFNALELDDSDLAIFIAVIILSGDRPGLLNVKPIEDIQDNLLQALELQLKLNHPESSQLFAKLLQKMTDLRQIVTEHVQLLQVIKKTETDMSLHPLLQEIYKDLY
Thyroid hormone receptor beta (Homo sapiens), sequence (P10828 whole entry, looked up): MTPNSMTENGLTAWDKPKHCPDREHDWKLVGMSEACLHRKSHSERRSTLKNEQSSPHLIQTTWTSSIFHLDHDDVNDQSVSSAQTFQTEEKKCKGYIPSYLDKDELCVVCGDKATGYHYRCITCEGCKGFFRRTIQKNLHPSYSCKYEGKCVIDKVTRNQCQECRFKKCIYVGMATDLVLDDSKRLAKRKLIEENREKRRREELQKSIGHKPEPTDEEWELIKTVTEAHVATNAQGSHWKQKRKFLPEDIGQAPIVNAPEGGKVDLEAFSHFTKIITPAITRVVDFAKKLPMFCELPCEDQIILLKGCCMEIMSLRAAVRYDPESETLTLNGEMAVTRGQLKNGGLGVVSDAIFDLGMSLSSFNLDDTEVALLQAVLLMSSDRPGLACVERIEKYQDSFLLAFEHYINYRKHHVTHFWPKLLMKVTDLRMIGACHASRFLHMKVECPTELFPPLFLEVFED
Androgen receptor (Homo sapiens), sequence (P10275 whole entry, looked up): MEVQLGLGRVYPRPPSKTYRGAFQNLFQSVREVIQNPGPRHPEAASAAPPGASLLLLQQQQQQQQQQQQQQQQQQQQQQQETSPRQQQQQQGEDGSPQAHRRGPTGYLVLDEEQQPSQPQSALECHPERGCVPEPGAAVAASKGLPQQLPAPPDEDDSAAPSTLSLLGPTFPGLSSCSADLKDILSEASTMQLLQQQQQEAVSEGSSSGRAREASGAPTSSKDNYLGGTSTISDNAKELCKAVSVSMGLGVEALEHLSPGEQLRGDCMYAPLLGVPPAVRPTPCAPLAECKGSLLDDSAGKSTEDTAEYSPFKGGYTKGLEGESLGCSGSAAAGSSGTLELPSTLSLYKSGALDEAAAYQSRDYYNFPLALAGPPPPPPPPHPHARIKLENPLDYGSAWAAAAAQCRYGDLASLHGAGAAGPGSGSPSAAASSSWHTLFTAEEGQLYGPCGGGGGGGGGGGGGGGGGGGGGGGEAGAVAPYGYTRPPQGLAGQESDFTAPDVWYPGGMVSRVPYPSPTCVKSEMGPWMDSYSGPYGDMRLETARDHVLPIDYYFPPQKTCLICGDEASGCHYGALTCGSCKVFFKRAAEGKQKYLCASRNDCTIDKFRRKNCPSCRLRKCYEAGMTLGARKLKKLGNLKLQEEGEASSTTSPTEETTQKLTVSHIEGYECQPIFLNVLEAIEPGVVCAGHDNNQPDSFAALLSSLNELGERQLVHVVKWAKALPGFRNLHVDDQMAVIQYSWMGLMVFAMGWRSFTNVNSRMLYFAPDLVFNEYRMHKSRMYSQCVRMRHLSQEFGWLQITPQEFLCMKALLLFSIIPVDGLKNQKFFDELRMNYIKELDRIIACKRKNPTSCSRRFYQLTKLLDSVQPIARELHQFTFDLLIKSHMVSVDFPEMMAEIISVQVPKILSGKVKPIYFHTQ
Peroxisome proliferator-activated receptor delta (Homo sapiens), sequence (Q03181 whole entry, looked up): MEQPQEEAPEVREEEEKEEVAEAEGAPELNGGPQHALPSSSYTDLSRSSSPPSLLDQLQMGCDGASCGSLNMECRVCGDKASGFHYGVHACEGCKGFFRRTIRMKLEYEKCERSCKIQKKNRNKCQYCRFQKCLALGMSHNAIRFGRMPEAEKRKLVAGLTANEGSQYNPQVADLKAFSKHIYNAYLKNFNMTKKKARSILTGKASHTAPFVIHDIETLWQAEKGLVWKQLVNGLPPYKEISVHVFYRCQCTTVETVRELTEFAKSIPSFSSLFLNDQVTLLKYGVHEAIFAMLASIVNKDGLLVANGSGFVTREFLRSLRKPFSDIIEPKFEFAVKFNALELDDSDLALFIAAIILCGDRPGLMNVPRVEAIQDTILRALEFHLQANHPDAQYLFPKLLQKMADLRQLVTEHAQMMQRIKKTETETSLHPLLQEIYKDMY

SMILES	activation [1]	outcome [2]	Potency [3]	max response [4] [%]	Potency [5]	Potency [6]	activity change % (negative = inhibition) [7]	Potency [8]	activation [9]
CC(C)(C)c1n[nH]c(=O)n(N)c1=O	8.74% (inactive)	inactive	inactive	-9.84	inactive	inactive	0.427% (inactive)	inactive	–
CO[Si](CCCNCCN)(OC)OC	4.85% (inactive)	inactive	–	40.3	inactive	–	7.69% (inactive)	–	–
CC(C)=CCC/C(C)=C\CO	-0.0899% (inactive)	inactive	–	2.44	–	inactive	-2.03% (inactive)	inactive	1.13% (inactive)
COC(=O)C(C)Oc1ccc(Oc2ncc(C(F)(F)F)cc2Cl)cc1 (configuration not stated)	–	–	–	-16.8	inactive	inactive	–	inactive	-4.64% (inactive)
CCN(Cc1cccc(S(=O)(=O)O)c1)c1ccc(C(=C2C=CC(=[N+](CC)Cc3cccc(S(=O)(=O)[O-])c3)C=C2)c2ccccc2)cc1	–	–	–	–	–	–	-4.54% (inactive)	54.5 µM (active)	-2.82% (inactive)
O=S(=O)(O)c1ccc(N=Nc2cc(S(=O)(=O)O)c3ccccc3c2O)c2ccccc12	11.4% (inactive)	inactive	inactive	26.6	inactive	inactive	–	–	2.63% (inactive)
C=CCCCCCCCCCCCC	-5.69% (inactive)	inactive	–	14.9	inactive	inactive	–	–	-3% (inactive)
O=C(O)C1(C(=O)Nc2ccc(Cl)cc2Cl)CC1	–	inactive	–	–	–	44.7 µM (active)	–	–	–
O=C=NCCCCCCN=C=O	–	–	–	15.2	–	–	–	inactive	1.63% (inactive)
CCCCC(CC)COC(=O)c1ccc(C(=O)OCC(CC)CCCC)cc1 (configuration not stated)	–	inactive	inactive	-1.09	inactive	inactive	–	inactive	–
